Results on ten compounds are retold here after PubChem BioAssay (NCATS).

The subject of one test is CRL-7250. The test is described as follows: Cytotoxic Profiling of Annotated Libraries Using Quantitative High-Throughput Screening (AID 1296008). On max response: on the % scale 0 is the no-effect control and ±100 the full control effect. As to conditions: Five cell lines viability, CellTiter-Glo ATP luminescence, 48-72 h; max response: stronger effect = lower value. The gist of the method:
(§1)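 Compounds were pin-transferred onto cells and incubated 48 or 72 hr at 37 degree Celsius, 95% humidity. CellTiter-Glo was added, plates sat 10 min at room temperature, then ATP-coupled luminescence was imaged as the viability read-out.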
(ATP-based viability assays read luminescence as a measure of living cells.)

In another test the test system is HEK293. The description is as above. As to conditions: Five cell lines viability, CellTiter-Glo ATP luminescence, 48-72 h; max response: stronger effect = lower value. The gist of the method: as §1
The test system of test [1] is HaCat. The description is as above. Particulars: Five cell lines viability, CellTiter-Glo ATP luminescence, 48-72 h; max response: stronger effect = lower value. The gist of the method:
as §1

The subject of another test is KB-3-1. The test is described as above. As to conditions: Five cell lines viability, CellTiter-Glo ATP luminescence, 48-72 h; max response: stronger effect = lower value. The gist of the method:
as §1

Test [2] relates to NIH3T3. The test is described as above. Particulars: Five cell lines viability, CellTiter-Glo ATP luminescence, 48-72 h; max response: stronger effect = lower value. The gist of the method:
as §1

Test [3] relates to HACAT. Nature of the test: qHTS assay to identify novel small-molecules to repurpose for Merkel cell carcinoma treatment (AID 1296009). Particulars: MCC and control cell lines, CellTiter-Glo viability, 72 h; at 44.8 µM (top of the series) unless noted. The gist of the method:
(§2)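 Cells exposed to NPC (8-point) and MIPE (11-point) compound dilutions for 72 hr at 37 degree celsius; viability read by CellTiter-Glo luminescence, normalized to no-cell and DMSO in-plate controls.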
(qHTS replaces the single test concentration by a dilution series.)

The next test has as its system HEK293T. Described as above. Particulars: MCC and control cell lines, CellTiter-Glo viability, 72 h; at 44.8 µM (top of the series) unless noted. The gist of the method: as §2
A further test concerns MCC-13. Described as above. Particulars: MCC and control cell lines, CellTiter-Glo viability, 72 h; series mostly up to 46 µM. Summed up:
as §2

The next test deals with MCC-26. The description is as above. Particulars: MCC and control cell lines, CellTiter-Glo viability, 72 h; series mostly up to 46 µM. Summed up:
as §2

Another test has as its system MKL-1. Described as above. Particulars: MCC and control cell lines, CellTiter-Glo viability, 72 h; series mostly up to 46 µM. The gist of the method: as §2
The test system of a further test is MKL-2. The description is as above. Particulars: MCC and control cell lines, CellTiter-Glo viability, 72 h; series mostly up to 46 µM. The gist of the method: as §2
A further test relates to UISO. The test is described as above. As to conditions: MCC and control cell lines, CellTiter-Glo viability, 72 h; series mostly up to 46 µM. Summed up:
as §2

A further test deals with WaGa. Described as above. Particulars: MCC and control cell lines, CellTiter-Glo viability, 72 h; series mostly up to 46 µM. The gist of the method: as §2
A further test has as its system PC49. Nature of the test: qHTS profiling for inhibitors of Plasmodium falciparum proliferation (AID 504749). As to conditions: P. falciparum in erythrocytes, SYBR Green DNA, 72 h; series mostly up to 28.7 µM. Summed up:
(§3)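 P. falciparum-infected erythrocytes (0.3% parasitemia, 2.5% hematocrit final) were exposed to compounds for 72 h at 37 C in 5% CO2, then lysed with SYBR Green buffer overnight at room temperature; parasite DNA fluorescence was normalized to artemisinin and DMSO controls.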

Another test deals with SC27B. The description is as above. As to conditions: P. falciparum in erythrocytes, SYBR Green DNA, 72 h; series mostly up to 28.7 µM. Summed up:
as §3

The next test has as its system TAB109. Described as above. As to conditions: P. falciparum in erythrocytes, SYBR Green DNA, 72 h; series mostly up to 28.7 µM. Summed up:
as §3

The subject of another test is TAB113. The test is described as above. Particulars: P. falciparum in erythrocytes, SYBR Green DNA, 72 h; series mostly up to 28.7 µM. Summed up:
as §3

In another test the test system is TAB165. Described as above. Particulars: P. falciparum in erythrocytes, SYBR Green DNA, 72 h; series mostly up to 28.7 µM. Summed up:
as §3

A further test concerns W2. The test is described as above. Particulars: P. falciparum in erythrocytes, SYBR Green DNA, 72 h; series mostly up to 28.7 µM. Summed up: as §3
The subject of test [4] is NIH3T3. The test is described as follows: qHTS assay to identify novel small-molecules to repurpose for Merkel cell carcinoma treatment (AID 1296009). As to conditions: MCC and control cell lines, CellTiter-Glo viability, 72 h; at 44.8 µM (top of the series) unless noted. Summed up:
as §2

Values joined by “and” are separate entries in the source; they are usually repeats but may differ in a detail not shown here. Equal entries are not always repeated. Inconclusive results are not listed. More than one record can exist for a structure, and the calls need not agree. Active and inactive are the calls of the source. The call rests on the fitted dose curve; in most records, active means well fitted inhibition curve with a large enough effect; inconclusive means small, poorly fitted or top-dose-only effect; inactive means flat fitted curve, though single readings scatter.
Further: nearly all actives have a fitted effect of over 60% in size.
Potency means the concentration at half of the fitted maximal effect.

With `CO[C@@H]1[C@@H](OC(N)=O)[C@@H](O)[C@H](Oc2ccc3c(O)c(NC(=O)c4ccc(O)c(CC=C(C)C)c4)c(=O)oc3c2C)OC1(C)C`, the max response was 0.852% (inactive) and -24.9% (inactive) with CRL-7250; 0.197% (inactive) in the test on HaCat [1]; -7.22% (inactive) and 9.2% (inactive) with KB-3-1; -2.07% (inactive) and -24% (inactive) in the test on NIH3T3 [2]. Also, the compound was called inactive in the test on HEK293, in the test on HaCat [1], with HACAT [3] and in the test on HEK293T. Besides, the Potency entry in the test on MCC-13, in the test on MCC-26, in the test with MKL-1, with MKL-2, in the test on UISO and in the test with WaGa was “inactive” throughout.
For `Cc1cccc(N(C)C(=S)Oc2ccc3ccccc3c2)c1`, the Potency entry with PC49, in the test with SC27B, with TAB109, in the test on TAB113, in the test on TAB165 and in the test with W2 was “inactive” throughout. Further, the Potency entry in the test on MCC-13, in the test with MKL-1, in the test with MKL-2, in the test on UISO and in the test with WaGa was “inactive” throughout. Also, the max response with CRL-7250 is -5.5% (inactive); in the test on HaCat [1] it was 0.266% (inactive) and 1.06% (inactive); in the test with KB-3-1 it was 1.04% (inactive); in the test on NIH3T3 [2], -1.35% (inactive) and 4.99% (inactive). The compound was classed as inactive in the test with CRL-7250 and with KB-3-1.
Turning to `CC[C@H](NC(C)C)[C@H](O)c1ccc(O)c2[nH]c(=O)ccc12`, the Potency entry in the test on PC49, in the test with SC27B, in the test with TAB109, in the test on TAB113, in the test on TAB165 and in the test on W2 was “inactive” in each case. Also, the Potency entry in the test with MCC-13, in the test with MCC-26, in the test with MKL-1, with MKL-2, with UISO and in the test with WaGa was “inactive” in each case. For the same compound, the max response in the test on CRL-7250 was 0.158% (inactive) and -0.536% (inactive); in the test with HaCat [1], -10.6% (inactive); in the test on KB-3-1 it was 8.39% (inactive); with NIH3T3 [2], 2.87% (inactive) and -5.91% (inactive). The result in the test on HEK293, in the test on HaCat [1], with HACAT [3] and with HEK293T was inactive.
For `C[C@@H](NCCCc1cccc(C(F)(F)F)c1)c1cccc2ccccc12`, the Potency is 6.31 µM (active) with SC27B; 4.47 µM (active) in the test with TAB109; 3.55 µM (active) in the test on TAB113; 3.98 µM (active) in the test with TAB165; 1.69 µM (active) in the test with W2; 15 µM (active) in the test with HEK293. The Potency with NIH3T3 [2] is 18.8 µM (active); in the test on MCC-26, “inactive and 29.9 µM (active)”. Further, the result in the test with CRL-7250, in the test with NIH3T3 [2] and in the test on NIH3T3 [4] was inactive. The max response in the test with HEK293 was -18.5% (inactive); with HaCat [1], -15.9% (inactive); with KB-3-1, 5.7% (inactive). Further, the Potency entry in the test with MCC-13, with MKL-1, in the test with MKL-2 and in the test on UISO was “inactive” throughout.
With `Clc1ccccc1CN1CCc2sccc2C1`, the max response in the test on CRL-7250 is -20.6% (inactive); in the test with HaCat [1], -7.82% (inactive); with KB-3-1, 9.17% (inactive) and -6.26% (inactive); with NIH3T3 [2], 1.51% (inactive) and 3.19% (inactive). In addition, the result in the test with CRL-7250 was inactive. In addition, the Potency entry in the test with MCC-13, in the test on MCC-26, in the test on MKL-1, with MKL-2, with UISO and in the test with WaGa was “inactive” in each case.
`COC(=O)Nc1nc2ccc(C(=O)c3ccccc3)cc2[nH]1`: the Potency entry in the test on PC49, in the test with SC27B, in the test on TAB109, in the test with TAB113 and in the test on TAB165 was “inactive” each time. Also, the Potency is 5.9 µM (active) with CRL-7250; 0.623 µM (active) with KB-3-1; 18.8 µM (active) and 2.64 µM (active) in the test on NIH3T3 [2]; 3.72 µM (active) with MCC-13; 4.18 µM (active) with UISO. Further, the max response with HEK293 was -90.7% (inactive); in the test on HaCat [1], 4.64% (inactive). Further, the compound was classed as inactive in the test on HaCat [1] and in the test with HACAT [3].
For the compound `C[C@@H]1CN(c2c(F)c(N)c3c(=O)c(C(=O)O)cn(C4CC4)c3c2F)C[C@H](C)N1`, the max response in the test on CRL-7250 is -4.39% (inactive); in the test with HaCat [1] it was -0.171% (inactive); in the test with KB-3-1, 8.25% (inactive) and 3.23% (inactive); in the test on NIH3T3 [2], 0.0179% (inactive) and 2.17% (inactive). The compound was classed as inactive in the test on CRL-7250 and in the test on HaCat [1]. Moreover, the outcome in the test on HACAT [3] and with HEK293T was “inactive [at 17.4 µM]” in each case. The Potency result in the test with MCC-13, in the test on MKL-1, in the test on MKL-2, with UISO and with WaGa was “inactive” in each case.
For `CCCc1cc(C(N)=S)ccn1`, the Potency entry in the test with PC49, with SC27B, with TAB109, in the test on TAB113, with TAB165 and in the test on W2 was “inactive” in each case. Moreover, the Potency result with MCC-13, in the test with MKL-1, in the test with MKL-2, in the test with UISO and with WaGa was “inactive” in each case. Moreover, the compound was classed as inactive with CRL-7250, in the test on HaCat [1] and in the test with HACAT [3]. The max response was -0.75% (inactive) and -9.47% (inactive) in the test with HEK293; 0.608% (inactive) with HaCat [1]; -1.25% (inactive) and 6.29% (inactive) in the test with KB-3-1; -7.14% (inactive) and -4.81% (inactive) with NIH3T3 [2].
`COc1ccc(C(=O)CC(=O)c2ccc(C(C)(C)C)cc2)cc1`: the Potency entry in the test with PC49, in the test with SC27B, in the test with TAB109, in the test on TAB113, in the test with TAB165 and in the test with MCC-13 was “inactive” each time. The Potency result with MCC-26 and with WaGa was “inactive” each time. Also, the max response in the test on CRL-7250 is -14.9% (inactive) and 1.38% (inactive); with HEK293 it was 1.8% (inactive); with HaCat [1], -14.4% (inactive); in the test on KB-3-1, -7.03% (inactive) and 3.76% (inactive); in the test on NIH3T3 [2], -3.73% (inactive) and 2.63% (inactive). The compound was classed as inactive in the test on HEK293, in the test with HaCat [1], in the test with HACAT [3] and in the test on HEK293T. For the same compound, the Potency entry in the test on MKL-1 was “inactive and 1.05 µM (active)”; in the test on MKL-2 it was 0.935 µM (active); in the test on UISO, “inactive and 11.8 µM (active)”.
In the case of `CCc1cc(C(N)=S)ccn1`, the Potency entry in the test with PC49, in the test on SC27B, with TAB109, in the test with TAB113, with TAB165 and in the test on W2 was “inactive” throughout. Moreover, the Potency result in the test on MCC-13, in the test with MCC-26, in the test with MKL-1, in the test on MKL-2, in the test on UISO and in the test with WaGa was “inactive” throughout. Further, the max response is -4.32% (inactive) and -3.13% (inactive) in the test with CRL-7250; -11.8% (inactive) with HEK293; -10.8% (inactive) in the test on HaCat [1]; -6.3% (inactive) and 8.73% (inactive) with KB-3-1; -2.49% (inactive) in the test on NIH3T3 [2]. The outcome in the test on HEK293, in the test on HaCat [1], in the test on NIH3T3 [2], with HACAT [3], with HEK293T and in the test on NIH3T3 [4] was inactive.
